Measurements published in PubChem BioAssay.
Calls of active or inactive are those of the source.

System: not listed separately
Experiment: CREB reporter modulators under forskolin, primary screen, cell-based, PC12, CRE-LacZ reporter, forskolin-stimulated (AID 1146);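 further: PC12 cells with 6xCRE LacZ reporter stimulated by forskolin 10 µM; beta-galactosidase reporter signal reflecting CREB driven transcription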
Details: luminescence, 4.5 h, higher = more signal, called active from +8 up or from −8 down

| Structure (SMILES) | z-score |
| --- | --- |
| COC(=O)[C@@]1(Cc2ccc(F)cc2)[C@H]2c3cc(C(=O)N(C)C)n(CCc4ccc(OC)c(Br)c4)c3C[C@H]2CN1C(=O)c1ccccc1 | 124 (active) |
| CC(C)[Si](C#CCCCC#N)(O[C@H](c1ccccc1)c1cn(Cc2ccccc2)nn1)C(C)C | -0.0473 (inactive) |
| COCCOC(=O)N1C(=O)[C@@]2(c3cc(C#CC4(O)CCCCCC4)ccc31)[C@H](C(=O)Nc1nc3ccccc3s1)[C@H]1C(=O)O[C@H](c3ccccc3)[C@H](c3ccccc3)N1[C@@H]2c1ccc(O)cc1 | 7.33 (inactive) |

Target: Streptavidin (Streptomyces avidinii) (UniProt P22629)
Experiment: streptavidin binders on small-molecule microarray, primary screen, artefact control for SMM compound annotation, biophysical, 635/667 nm fluorescence (AID 1147);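 further: signal reflects streptavidin binding to arrayed compounds as a control protein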
Details: streptavidin binding, higher = more signal

Sequence of Streptavidin (Streptomyces avidinii) (P22629 whole entry, looked up): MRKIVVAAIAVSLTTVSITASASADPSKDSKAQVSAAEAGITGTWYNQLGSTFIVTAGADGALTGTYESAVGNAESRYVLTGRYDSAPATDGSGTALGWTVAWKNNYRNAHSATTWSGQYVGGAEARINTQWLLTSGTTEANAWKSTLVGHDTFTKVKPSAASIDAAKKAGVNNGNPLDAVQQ

| Structure (SMILES) | composite z-score |
| --- | --- |
| CCC#CCN(Cc1ccccc1Br)[C@H](/C=C/C1CC1)[C@@H](O)Cc1ccccc1 | -0.529 |
| CCCCN1CC=CC23O[C@@H]4/C=C\CCCOC(=O)C4[C@H]2C(=O)N(CCO)[C@@H]3C1=O (some centres undefined) | -1.6 |
| C=CCNC(=O)[C@@H]1[C@H]2C(=O)O[C@H](c3ccccc3)[C@H](c3ccccc3)N2[C@H](c2ccccc2OCCO)[C@@]12C(=O)N(C(=O)OCCOC)c1ccc(C#CC3(O)CCCCCC3)cc12 | 0.159 |
| O=C(C1N=C(c2ccc(OCCCO)cc2)N(c2ccccc2)O1)N1CCCCC1 (centres undefined) | 1.56 |
| CN(C)CCCCCCNC(=O)[C@@H]1C[C@@H]2C(=O)N3CCC[C@H]3C(=O)N2[C@@H]1c1cccc(OCCO)c1 | 0.656 |
| COC(=O)[C@@]1(Cc2ccccc2)[C@H]2c3cc(C(=O)N(C)C)n(Cc4ccc(C)o4)c3C[C@H]2CN1C(=O)c1ccccc1 | 2.31 |
| O[C@@H](Cc1ccccc1)[C@@H](/C=C/C1CC1)N(CC#Cc1ccccc1)Cc1ccccc1Br | -0.5 |
| COCC(=C=CC[C@H](O)c1ccc(OCCO)cc1)CCO | -0.407 |
| NCCCCCNC(=O)[C@H]1C[C@H]2C(=O)N3CCC[C@H]3C(=O)N2[C@H]1c1cccc(OCCO)c1 | 0.812 |
| CCCC[C@@H]1C[C@H]1[C@@H](NC(=O)c1cccs1)c1ccccc1C(F)(F)F | 2.1 |
| CCOC(=O)C[C@H]1[C@H](OC(=O)Cc2ccc3c(c2)OCO3)[C@@H](NC(=O)C2CCCCC2)c2cc(OCCCO)ccc2N1C(=O)c1ccccc1 | 0.584 |
| COc1cc(C(O)C2C=CC3C(=O)N(C)C(=O)C3N2Nc2ccccc2)cc(OC)c1OC (centres undefined) | 1.06 |
| COc1ccc([Si](C)(C)[C@@H]2[C@@H](CC(=O)N3Cc4ccccc4C[C@H]3CO)O[C@]3(C(=O)N(Cc4ccc(N5C(=O)c6cccc7cccc5c67)cc4)c4ccccc43)[C@H]2C)cc1 | 0.29 |
| C=CCC(OC(C)=O)[C@@H]1[C@@H](N(Cc2ccc(-c3cccc(C(F)(F)F)c3)o2)C(=O)c2ccc(-c3ccccc3)cc2)c2cc(OCCCO)ccc2N1C(=O)Cc1ccc2ccccc2c1 (some centres undefined) | -0.368 |
| C=CCNC(=O)[C@H]1[C@@H]2C(=O)O[C@@H](c3ccccc3)[C@@H](c3ccccc3)N2[C@@H](c2ccccc2OCCO)[C@]12C(=O)N(C(=O)OCCOC)c1ccc(C#CC3(O)CCCCCC3)cc12 | -0.139 |
| COc1ccc([Si](C)(C)[C@@H]2[C@@H](CCO)O[C@]3(C(=O)N(Cc4cccc(NC(=O)[C@H](C)O)c4)c4ccccc43)[C@H]2C)cc1 | 0.887 |
| CCCCC[C@H]1OC[C@@]23C=C(Br)[C@@H](CC12)[C@@]1(CO1)C3=O (some centres undefined) | -0.619 |
| C=CCN1Cc2ccccc2[C@@H]2OC(c3ccc(OCCCO)cc3)=N[C@]2(CC=C)C1=O | 0.579 |

| Structure (SMILES) | composite z-score |
| --- | --- |
| Cc1ccc(NN2C(C(O)c3c(F)cccc3Cl)C=CC3C(=O)N(C4CCCCC4)C(=O)C32)cc1 (centres undefined) | 1.75 |
| CCCCC(CC)C(O)C1C=CC2C(=O)N(c3ccccc3)C(=O)C2N1Nc1ccc(C#N)cc1 (centres undefined) | 1.18 |
| NC(=O)[C@H]1[C@@H]2C(=O)O[C@@H](c3ccccc3)[C@@H](c3ccccc3)N2[C@@H](c2ccc(OCCO)cc2)[C@]12C(=O)Nc1ccc(C#CCCO)cc12 | 0.617 |
| CCC1=C2CN(Cc3ccccc3)[C@@H](C(=O)Cc3ccccc3)C2C=CCC1 (some centres undefined) | 0.0145 |
| [N-]=[N+]=Nc1ccccc1C[C@]1(C(=O)NCC(O)CO)COC(c2ccc(OCCCO)cc2)=N1 (some centres undefined) | 0.305 |
| CCCC=C(CCC)[C@@H](NP(=O)(c1ccccc1)c1ccccc1)c1ccc(-c2ccccc2)cc1 | 1.09 |
| CCOC(=O)C[C@H]1[C@H](OC(=O)c2ccc(C(=O)c3ccccc3)cc2)[C@@H](NC(=O)c2ccc(-c3ccccc3)cc2)c2cc(OCCCO)ccc2N1C(=O)Cc1ccc(OC)cc1 | 0.324 |
| CO[C@H]1O[C@H](CO)[C@@H](OC(=O)CCc2ccccc2)[C@@H]2OC(=O)[C@@H](Cc3ccccc3)C/C=C/C[C@H](Cc3ccccc3)C(=O)O[C@@H]12 | 0.29 |
| CCOC(=O)C1=C[C@@H](c2ccccc2)N(S(=O)(=O)c2ccc(C)cc2)[C@H]1c1ccc(OC)cc1 | 0.689 |
| [N-]=[N+]=Nc1ccccc1C[C@]1(C(=O)NCCN2CCOCC2)COC(c2ccc(OCCCO)cc2)=N1 | 1.25 |
| COc1ccc([Si](C)(C)[C@H]2[C@H](CC(=O)N3Cc4ccccc4C[C@H]3CO)O[C@@]3(C(=O)N(Cc4ccc(N5CCOC5=O)cc4)c4ccccc43)[C@@H]2C)cc1 | -0.0564 |
| CS(=O)(=O)CCOC(=O)C1=CC(c2ccc(CO)cc2)=CC(C2CC2)N(Cc2sc3ccccc3c2Cl)C=C1C(=O)OCCS(C)(=O)=O (centres undefined) | 1.95 |
| CCCCNC(=O)c1ccc(C#CC(C)(C)C)c(OC(C)=O)c1 | 1.01 |
| O=C1C2C=CC(C(O)c3ccco3)N(Nc3ccccc3F)C2C(=O)N1c1ccccc1 (centres undefined) | 0.99 |
| COc1cc(NN2C(C(O)c3ccco3)C=CC3C(=O)N(C)C(=O)C32)cc(OC)c1OC (centres undefined) | 0.536 |
| COC(=O)[C@@]1(Cc2ccc(F)cc2)[C@H]2c3cc(C(=O)N(C)C)n(CCc4ccc(OC)c(Br)c4)c3C[C@H]2CN1C(=O)c1ccccc1 | 0.221 |
| CC(C)[Si](C#CCCCC#N)(O[C@H](c1ccccc1)c1cn(Cc2ccccc2)nn1)C(C)C | 0.62 |
| COCCOC(=O)N1C(=O)[C@@]2(c3cc(C#CC4(O)CCCCCC4)ccc31)[C@H](C(=O)Nc1nc3ccccc3s1)[C@H]1C(=O)O[C@H](c3ccccc3)[C@H](c3ccccc3)N1[C@@H]2c1ccc(O)cc1 | 0.857 |
